Structures are written as SMILES. Compounds without any hit were thinned out: in the full panel of roughly 83,000, 20% have a hit.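 A percent growth of 40 corresponds to 60% growth inhibition; 0 means no net growth; -100 means all cells died. Active threshold: below 10.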 Unmarked numbers belong to inactive results. Active and inactive are the calls of the source.

The values that follow come from PubChem BioAssay (NCI).

In the test the test system is MDA-MB-468 breast. Briefly: NCI-60 one-dose screen, 48 h (100 = growth as untreated, 0 = no growth, -100 = all killed). Particulars: 10 µM unless noted.
On to `CN1CCN(c2nc(-c3ccncc3)nc3sc4c(c23)CCCCCC4)CC1`, for which the growth was 62.7%.

In the case of `CC(c1ccccc1)N1CSc2nc3ncncc3n2C1` (stereo unspecified), the growth is -0.761% (active).

On to `CC(C)(C)n1cc(-c2ccnc(NCCCNS(=O)(=O)c3ccc(C(F)(F)F)cc3)c2)c(-c2cccc(O)c2)n1`, for which the growth was 11.8%.

Consider `O=C(c1ccc(Br)cc1)C(Br)C(c1ccc(Cl)cc1)C(c1ccccc1)[N+](=O)[O-]` (stereo unspecified), for which the growth was 80.7%.

For the molecule `CC(C)(C)n1cc(-c2ccnc(NCCCNS(=O)(=O)c3cccc4ccccc34)c2)c(-c2cccc(F)c2)n1`, the growth is 52.5%.

As to `O=C1C=CC(=O)c2c1nc1n2CCCC1`, the growth is 90.2%.

On to `COc1cc2c(cc1OC)-c1ccc3cc4c(cc3c1N(CCCN(C)C)C2)OCO4`, for which the growth is 22.3%.

Consider `O=c1n(C2OC(CO)C(O)C2O)ccc2nccn12` (stereo unspecified), for which the growth was 122%.

Consider `O=C(Cn1cc(CSc2nc3ccccc3o2)nn1)Nc1ccc(F)cc1F`, for which the growth is 104%.

For the molecule `COc1ccc(-c2n[nH]nc2-c2cc(OC)c3c(c2OC)OCO3)cc1`, the growth was -24.1% (active).

`COc1ccc(-c2nnc(-c3ccc4c(c3)nc(-c3ccncc3)n4C3CCCCC3)o2)cc1`: the growth is 75.2%.

As to `O=C1NC(=O)c2c1c1c3ccccc3ccc1c1[nH]c3ccccc3c21`, the growth was 7.32% (active).

For the molecule `O=C(Nc1ccc(-n2cc(-c3ccncc3)c(-c3ccc(Cl)c(O)c3)n2)cc1)Nc1ccc(Cl)c(C(F)(F)F)c1`, the growth is -19.8% (active).

For the molecule `N=c1sc(Cc2ccc(Cl)cc2)cn1CC(=O)c1ccc(F)cc1`, the growth is 84.7%.

Regarding `COc1ccc2sc(-n3nc4nc5n(c(=O)c4c3N)-c3ccccc3Sc3ccccc3-5)nc2c1`, the growth was 88.9%.

Consider `CC(C)(C)CC(C)(C)c1ccc(OCCOCC[N+](C)(C)Cc2ccccc2)cc1`, for which the growth was -81.8% (active).

As to `COC(=O)[C@H]1CCCN1C(=O)[C@H]1CCCN1C(=O)[C@@H](Cc1c[nH]c2ccccc12)NC(=S)Nc1cc(C(F)(F)F)cc(C(F)(F)F)c1`, the growth is 21%.

Consider `O=[N+]([O-])c1ccc(NS(=O)(=O)c2ccccc2)c2ccccc12`, for which the growth is 17%.

For `O=C(OC[C@H]1O[C@H](OC(=O)c2cc(O)c(O)c(OC(=O)c3cc(O)c(O)c(O)c3)c2)[C@H](OC(=O)c2cc(O)c(O)c(OC(=O)c3cc(O)c(O)c(O)c3)c2)[C@@H](OC(=O)c2cc(O)c(O)c(OC(=O)c3cc(O)c(O)c(O)c3)c2)[C@@H]1OC(=O)c1cc(O)c(O)c(OC(=O)c2cc(O)c(O)c(O)c2)c1)c1cc(O)c(O)c(OC(=O)c2cc(O)c(O)c(O)c2)c1`, the growth was 54.1%.

As for `CCCCOc1c(N)cc(Cl)cc1C(=O)OCCN(CC)CC`, the growth was 112%.

Take `COc1cccc(CCNc2ncnc3c2ncn3Cc2nnc3c4ccccc4c(Cl)nn23)c1`: the growth was 57.4%.

For `Cc1ccc(-c2nc3ccc(Cl)cn3c2NC2CCCCC2)o1`, the growth is 78.2%.

For `CC12OC(CC(O)C1O)n1c3ccccc3c3c4c(c5c6ccccc6n2c5c31)C(=O)N(CCN1CCCC1)C4=O` (stereo unspecified), the growth was 3.48% (active).

As to `CN(C)c1ccc(/C=C\c2cccc[n+]2C)cc1`, the growth was 4.18% (active).

With `CC(=O)NCc1cc(C)c(C)cc1C`, the growth is 93.4%.

`CCCCCCNC(=O)Oc1ccc(/C(=C(\C)c2ccc(OC)cc2)c2ccc(OCCN(C)C)cc2)cc1`: the growth was 95.4%.

Regarding `COCCOC(=O)c1ccc(C(C)C)cc1`, the growth was 106%.

For the molecule `COc1cc2ncnc(Nc3ccc(Oc4ccnc(C)c4)c(C)c3)c2cc1NC(=O)CC1CCSS1` (stereo unspecified), the growth is -67% (active).

Turning to `S=C(S)NCCc1c[nH]c2ccccc12`, the growth is 98.6%.

As to `C=C1C(=O)O[C@@H]2C3C(=C(C)CC[C@@H]12)CC1O[C@]13C` (stereo partly specified), the growth was 19.3% [6.75 µM].

With `CCC(CC)COC(=O)c1ccc(O)c(O)c1`, the growth was 80.6%.

Turning to `Oc1c(CN2CCCC2)cc(COCc2ccc(Br)cc2)c2cccnc12`, the growth is -28.2% (active).

On to `COc1cc(-c2nc(SC(C)C)n(C(C)C)c(=O)c2C#N)ccc1OCc1ccccc1`, for which the growth is 66.8%.

On to `FC(F)(F)c1ccc(Cn2cc(CSc3nc4ccccc4s3)nn2)cc1`, for which the growth is 98.7%.

Turning to `CNC(=O)c1cc(Oc2ccc3nc(NC(=O)c4ccc(CN5CCCN(C)CC5)c(C(F)(F)F)c4)sc3c2)ccn1`, the growth was 8.05% (active).

Turning to `Clc1ccc(I)c2ccccc12`, the growth is 107%.
